Hits are enriched below; roughly 17% of the tested compounds scored in any of these assays.
HepG2 viability – qHTS for Inhibitors of TGF-b: Cytotox Counterscreen; actives 0.76% (n = 410,000); AID 588856, 2011; Potency, µM (top dose mostly 46.1 µM), most hits filed as cytotoxic; HepG2 CAGA-GFP viability, ATP luminescence, 18 h
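HepG2 CAGA-GFP cells (1000/well, DMEM with 1% FBS) received compound, then TGF-beta at 500 pg/mL final, and were incubated 18 hours at 37 degrees C. Viability was read by CellTiter-Glo luminescence. Media-only wells were set as complete cell-killing and DMSO as no toxicity.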
HT1080 IDH1KD tx – qHTS for induction of synthetic lethality in tumor cells producing 2HG: qHTS for the HT-1080-IDH1KD cell line; actives 2% (n = 360,000); HT-1080 IDH1 knockdown viability, ATP luminescence, 48 h; Potency, µM (doses to about 46.1 µM), actives largely listed as cytotoxic
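In this qHTS, HT-1080 cells depleted of IDH1 are exposed for 48 h at 37 °C to compound titrations. Toxicity is scored from CellTiter-Glo luminescence, with DMSO as full viability and medium alone as none.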
TDP1 cell noCPT – qHTS for Inhibitors of human tyrosyl-DNA phosphodiesterase 1 (TDP1): qHTS in cells in absence of CPT. DT40 Tdp1-/- hTDP1 cells, no CPT, ATP luminescence, 48 h. Potency, µM (doses to about 46.2 µM), usual class: inhibitors. actives 15% (n = 420,000); note: nearly all actives have a fitted effect of over 55% in size
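Camptothecin absent (DMSO only). Human TDP1-complemented DT40 knockout cells, 400 cells/well, 37 °C for minimum 48 hr; ATP measured via CellTiter-Glo, 30 min dark incubation, luminescence.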
TDP1 cell CPT – qHTS for Inhibitors of human tyrosyl-DNA phosphodiesterase 1 (TDP1): qHTS in cells in presence of CPT. chicken DT40 Tdp1-/-;hTDP1 cells + 20 nM CPT, ATP luminescence, 48 h. Potency, µM (highest dose often 46.2 µM), usual class: inhibitors. actives 12% (n = 420,000). AID 686979, 2013; note: nearly all actives have a fitted effect of over 55% in size
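Chicken DT40 Tdp1-/- cells complemented with human TDP1, 400 cells/well, exposed to compounds plus 20 nM camptothecin for at least 48 h at 37 C; viability read as ATP content by CellTiter-Glo luminescence.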
HT1080NT lethal – qHTS for induction of synthetic lethality in tumor cells producing 2HG: qHTS for the HT-1080-NT fibrosarcoma cell line; Potency, µM (doses to about 46.1 µM), usual class: cytotoxic; actives 1.6% (n = 360,000); HT-1080-NT fibrosarcoma viability, CellTiter-Glo ATP luminescence, 48 h;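 note: NT is the 2HG producing partner of a matched IDH1 knockdown line; nearly all actives have a fitted effect of over 55% in size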
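Compounds were tested in concentration-response format on HT-1080-NT cells for 48 hours at 37 degrees C. Cell viability came from CellTiter-Glo luminescence; curves were classified by r2, response magnitude and activity.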
TGFb SMAD3 inh – qHTS for Inhibitors of TGF-b. HepG2 CAGA-GFP TGF-b/SMAD3 reporter, GFP fluorescence, 18 h; TGF-beta stimulated, 500 pg/mL final. Potency, µM (series often up to 46.1 µM), usual class: inhibitors. actives 1.2% (n = 410,000); note: nearly all actives have a fitted effect of over 65% in size
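HEPG2 CAGA-GFP reporter cells (1000/well, DMEM with 1% FBS) received compounds, then recombinant TGF-beta at 500 pg/mL final for 18 hours at 37 degrees C. Per-cell GFP summed per well was normalised to unstimulated and stimulated DMSO controls before curve fitting.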
Each line names hits and unclear results; the compound was inactive in the other large screens. Calls come from the whole dose curve; as a rule, active = well fitted curve in the direction sought with a large enough effect; inconclusive = small, poorly fitted or top-dose-only effect, or another doubt; inactive = no such curve, though single readings can be large; an effect the other way counts as inactive or inconclusive.

O=C(Cc1ccccc1[N+](=O)[O-])N1CCN(c2ccc(F)cc2)CC1	none
COc1ccc(/C=C2\SC(N3CCc4ccccc4C3)=NC2=O)cc1OC	HT1080 IDH1KD tx inconclusive, TDP1 cell noCPT inconclusive, HT1080NT lethal inconclusive
Cc1nc(C)c(-c2csc(Nc3ccc(N)cc3)n2)s1	TDP1 cell noCPT 16µM, TDP1 cell CPT inconclusive
NC(=O)c1c(/N=C/c2cccs2)sc2c1CCCC2	TDP1 cell noCPT 3.66µM, TDP1 cell CPT 3.66µM
CCOC(=O)N1CCN(C(=O)c2ccc3c(c2)N=C(CC)c2cc(C)ccc2S3)CC1	TDP1 cell noCPT 10µM, TDP1 cell CPT 16µM, TGFb SMAD3 inh inconclusive
Cc1nc(N(C)Cc2ccccc2)c2nnn(Cc3ccccc3)c2n1	TDP1 cell noCPT 18µM, TDP1 cell CPT 23µM
Cc1cc(=O)[nH]c(SCC(=O)NC(c2ccccc2)c2ccccc2)n1	TDP1 cell noCPT inconclusive
OC(CNCc1ccccc1)(c1ccccc1)c1ccccc1	TDP1 cell noCPT inconclusive
CCCCCCC=C1CCC(CN2CCCC2)C1=O (stereo not drawn)	HT1080 IDH1KD tx inconclusive, TDP1 cell noCPT 4.1µM, TDP1 cell CPT 2.9µM, HT1080NT lethal inconclusive, TGFb SMAD3 inh inconclusive
COc1ccccc1OC(=O)c1cc2ccccc2oc1=O	none
O=C(Cc1ccc(Br)cc1)Nc1nc2ccccc2[nH]1	TDP1 cell noCPT 2.3µM, TDP1 cell CPT 6.5µM
CCOc1ccc(OCCC(=O)OCC(=O)NC2CCCC2)cc1	none
Cc1cn2c(=O)cc(COc3ccccc3NC(=O)c3ccccc3C)nc2s1	TDP1 cell noCPT inconclusive (no result: HT1080 IDH1KD tx, HT1080NT lethal)
Cc1ccc(C)c(C(=O)CN2C3=NCCCN3c3ccccc32)c1	HT1080 IDH1KD tx inconclusive, TDP1 cell noCPT inconclusive, TDP1 cell CPT 16µM, HT1080NT lethal inconclusive
CCOC(=O)c1cc(NC(=O)Cc2ccc(S(=O)(=O)N3CCOCC3)s2)cc(C(=O)OCC)c1	TDP1 cell noCPT inconclusive, TDP1 cell CPT 23µM
CCOC(=O)C1=C(C)n2c(s/c(=C/c3cccc([N+](=O)[O-])c3)c2=O)=NC1c1ccc(O)c(OC)c1 (stereo not drawn)	HT1080 IDH1KD tx inconclusive, TDP1 cell noCPT 16µM, TDP1 cell CPT 16µM
CCOC(=O)N1CCN(c2ncc3c(n2)CC(c2ccc(OC)c(OC)c2)CC3=O)CC1 (stereo not drawn)	none (no result: HT1080 IDH1KD tx, TDP1 cell noCPT, TDP1 cell CPT, HT1080NT lethal)
O=C(CNc1cccc2ccccc12)N/N=C/c1ccc([N+](=O)[O-])o1	HepG2 viability 7.9µM, HT1080 IDH1KD tx inconclusive, TDP1 cell noCPT 4.1µM, TDP1 cell CPT 6.5µM, HT1080NT lethal inconclusive, TGFb SMAD3 inh 6.3µM
CCOc1ccc(-c2nc(C#N)c(NCc3ccco3)o2)cc1	TDP1 cell noCPT inconclusive, TDP1 cell CPT 21µM
CC1(C(=O)NS(=O)(=O)C2CC2)CCCN(C(=O)c2ccco2)C1 (stereo not drawn)	TDP1 cell noCPT 12µM, TDP1 cell CPT inconclusive
Cc1cccc(C)c1-n1nnnc1C(c1ccnc2ccccc12)N(Cc1ccccc1)Cc1ccccc1 (stereo not drawn)	TDP1 cell noCPT inconclusive, TDP1 cell CPT inconclusive (no result: HepG2 viability, TGFb SMAD3 inh)
Fc1ccc(-c2nc3c4ccccc4ccn3c2Cc2ccccc2C(F)(F)F)cc1	TDP1 cell noCPT inconclusive, TDP1 cell CPT inconclusive, TGFb SMAD3 inh inconclusive
CCOc1ccccc1Nc1sc(C(=O)c2ccccc2)c(N)c1C(=O)Nc1ccc(F)cc1	TDP1 cell noCPT 13µM, TDP1 cell CPT inconclusive, TGFb SMAD3 inh 14.1µM (no result: HT1080 IDH1KD tx, HT1080NT lethal)
COc1ccccc1CC(NC(C)=O)C(=O)NC1CCN(C(=O)Nc2ccccc2F)CC1 (stereo not drawn)	none
O=C(Nc1cccc(Cl)c1)N1CCSc2ccccc21	TDP1 cell noCPT inconclusive, TDP1 cell CPT inconclusive (no result: HT1080 IDH1KD tx, HT1080NT lethal)
CCCOc1ccc(/C=C/C(=O)N2CCN(C(=O)c3ccco3)CC2)cc1OC	TDP1 cell noCPT 13µM, TDP1 cell CPT inconclusive
O=C(Nc1cc(C(=O)N2CCN(CCO)CC2)c2c(c1)ncn2C1CCCC1)c1ccccc1	none (no result: HepG2 viability, HT1080 IDH1KD tx, HT1080NT lethal, TGFb SMAD3 inh)
N#C/C(=N\Nc1ccccc1)C(N)=S	TDP1 cell noCPT inconclusive, TGFb SMAD3 inh inconclusive
CC(=O)N/C(=C\c1ccccc1)C(=O)OCc1cccc(S(=O)(=O)N(C)C)c1	TDP1 cell noCPT inconclusive, TDP1 cell CPT 16µM
COc1ccc(NC(=O)c2ccc(S(=O)(=O)N(C)c3ccccc3)cc2)cc1S(=O)(=O)N1CCOCC1	HT1080 IDH1KD tx inconclusive, TDP1 cell noCPT 15µM, TDP1 cell CPT 23µM, HT1080NT lethal inconclusive
CC(=O)c1c(C)[nH]c(C(=O)OCc2ccccc2F)c1C	TDP1 cell noCPT 21µM, TDP1 cell CPT 15µM
COc1ccc(CN(C)C[C@H]2OCCCC[C@@H](C)Oc3ccc(NS(C)(=O)=O)cc3C(=O)N([C@H](C)CO)C[C@@H]2C)cc1	none
CC(=O)c1cc(-c2ccccc2)n(CC(=O)N2CCC(C)CC2)c1C	TDP1 cell noCPT 29µM, TDP1 cell CPT inconclusive
Cc1cccc(C)c1Nc1sc(C(=O)c2ccccc2)c(N)c1C(=O)Nc1ccc(F)cc1	TDP1 cell noCPT 20.6µM, TDP1 cell CPT inconclusive, TGFb SMAD3 inh 11.2µM (no result: HT1080 IDH1KD tx, HT1080NT lethal)
CCc1ccc(CN2CCC(C(=O)Nc3ccc(Oc4ccccc4)nc3)CC2)o1	HT1080 IDH1KD tx inconclusive, TDP1 cell noCPT 23µM, TDP1 cell CPT 16µM, TGFb SMAD3 inh inconclusive
O=c1[nH]c2cc(C(F)(F)F)c(N3CCOCC3)cc2n(CP(=O)(O)O)c1=O	none (no result: HepG2 viability, HT1080 IDH1KD tx, HT1080NT lethal, TGFb SMAD3 inh)
CC(=O)c1c(C)[nH]c(C(=O)OCc2cccc(C)c2)c1C	TDP1 cell noCPT 13µM, TDP1 cell CPT 16µM
Cc1cc(C)c2c(=O)n3c(nc2c1)C(Cc1ccc(O)cc1)NC(=O)c1cc2ccccc2cc1-3 (stereo not drawn)	HT1080 IDH1KD tx inconclusive, TDP1 cell noCPT 18µM, TDP1 cell CPT 16µM, HT1080NT lethal inconclusive, TGFb SMAD3 inh inconclusive
COc1ccc(/C=N/NC(=O)Cn2cnc3ccccc3c2=O)cc1OC	none
CCCCNC(=O)c1ccc(NC(C)=O)c(Cl)c1	none
CCCCn1c(=O)[nH]c(=O)c2c1nc(-c1ccc(OC)c(Br)c1)n2CC(C)C	HT1080 IDH1KD tx 23µM, TDP1 cell noCPT inconclusive, TDP1 cell CPT inconclusive, HT1080NT lethal 29µM, TGFb SMAD3 inh inconclusive
